According to PubChem BioAssay (NCI):
The panel holds about 79,000 compounds, 15% with a hit somewhere; the sample as a whole holds those more often. A number with no mark means an inactive call. The source made the active and inactive calls. No stated cut-off is given here; in the data, active means growth inhibition above about 70%; inactive means the rest.

Key:
[1] = NCI Yeast Anticancer Drug Screen. Data for the rad50 strain (AID 155);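 further: 0% = growth of vehicle-only cultures of the same strain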; details: S. cerevisiae rad50 strain growth inhibition, stronger effect = higher value
Method in brief: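 Growth of the mutant yeast was measured after compound exposure and referenced to vehicle-treated cultures.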

[2] = NCI Yeast Anticancer Drug Screen. Data for the mec2-1 strain (AID 157); details: S. cerevisiae mec2-1 strain, stronger effect = higher value
Method in brief: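 Strain: mec2-1 (DNA repair/cell cycle alteration). Compound exposure, then growth measured; inhibition expressed relative to vehicle.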

[3] = NCI Yeast Anticancer Drug Screen. Data for the sgs1 mgt1 strain (AID 161);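 further: 0% = growth of cultures given vehicle only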; details: S. cerevisiae sgs1 mgt1 strain, stronger effect = higher value
Method in brief: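 Test agents were incubated with a DNA-repair-mutant yeast strain. Growth was then read and compared against vehicle-treated controls.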

[4] = NCI Yeast Anticancer Drug Screen. Data for the cln2 rad14 strain (AID 165);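 further: 0% = growth equal to vehicle treated cultures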; details: S. cerevisiae cln2 rad14 strain, stronger effect = higher value
Method in brief: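 Compounds are applied to the cln2 rad14 yeast strain, and growth is then compared with that of vehicle-treated cultures to give inhibition.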

[5] = NCI Yeast Anticancer Drug Screen. Data for the bub3 strain (AID 167); details: S. cerevisiae bub3 mutant strain, stronger effect = higher value
Method in brief: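 Whole-cell yeast assay. The mutant strain was incubated with compounds, and growth inhibition was determined by comparison with vehicle-treated cells.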

[6] = NCI Yeast Anticancer Drug Screen. Data for the mlh1 rad18 strain (AID 175); details: S. cerevisiae mlh1 rad18 strain growth inhibition, stronger effect = higher value
Method in brief: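 Read-out is yeast growth inhibition, calculated against vehicle-only controls. The compound was applied to a strain engineered with DNA damage repair alterations.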

[7] = at 5.0 µM (retest, dose inferred, filed as 0.5)
[8] = at 50.0 µM (retest, dose inferred, filed as 5.0)

CC(=O)Nc1ccc(C(=O)n2[nH]c(C)c(/C=C3\C(=O)C=Cc4ccccc43)c2=O)cc1
growth inhibition [1, 7]: 27%
growth inhibition [1, 8]: 100% (active)
growth inhibition ([1]; at 50.0 µM): 99.2% (active)
growth inhibition [2, 7]: 19%
growth inhibition [2, 8]: 100% (active)
growth inhibition ([2]; at 50.0 µM): 99.5% (active)
growth inhibition [3, 7]: 15%
growth inhibition [3, 8]: 99% (active)
growth inhibition ([3]; at 50.0 µM): 99.4% (active)
growth inhibition [4, 7]: -10%
growth inhibition [4, 8]: 99% (active)
growth inhibition ([4]; at 50.0 µM): 98.7% (active)
growth inhibition [5, 7]: 24%
growth inhibition [5, 8]: 100% (active)
growth inhibition ([5]; at 50.0 µM): 99.2% (active)
growth inhibition [6, 7]: 42%
growth inhibition [6, 8]: 99% (active)
growth inhibition ([6]; at 50.0 µM): 99% (active)

OC(c1cc2ccccc2o1)c1cc2ccccc2s1 (stereo not given)
growth inhibition [1, 7]: -4%
growth inhibition [1, 8]: 95% (active)
growth inhibition ([1]; at 50.0 µM): 44.2%
growth inhibition [2, 7]: -11%
growth inhibition [2, 8]: 94% (active)
growth inhibition ([2]; at 50.0 µM): 75.2% (active)
growth inhibition [3, 7]: 2%
growth inhibition [3, 8]: 46%
growth inhibition ([3]; at 50.0 µM): 70.4% (active)
growth inhibition [4, 7]: -12%
growth inhibition [4, 8]: 97% (active)
growth inhibition ([4]; at 50.0 µM): 61.6%
growth inhibition [5, 7]: -6%
growth inhibition [5, 8]: 93% (active)
growth inhibition ([5]; at 50.0 µM): 78.7% (active)
growth inhibition [6, 7]: 16%
growth inhibition [6, 8]: 94% (active)
growth inhibition ([6]; at 50.0 µM): 43%

Oc1ccccc1C(c1ccccc1O)C(Cl)(Cl)Cl
growth inhibition [1, 7]: 94% (active)
growth inhibition [1, 8]: 96% (active)
growth inhibition ([1]; at 50.0 µM): 95.7% (active)
growth inhibition [2, 7]: 96% (active)
growth inhibition [2, 8]: 97% (active)
growth inhibition ([2]; at 50.0 µM): 98.5% (active)
growth inhibition [3, 7]: 94% (active)
growth inhibition [3, 8]: 96% (active)
growth inhibition ([3]; at 50.0 µM): 97.3% (active)
growth inhibition [4, 7]: 97% (active)
growth inhibition [4, 8]: 96% (active)
growth inhibition ([4]; at 50.0 µM): 95% (active)
growth inhibition [5, 7]: 84% (active)
growth inhibition [5, 8]: 96% (active)
growth inhibition ([5]; at 50.0 µM): 98.2% (active)
growth inhibition [6, 7]: 91% (active)
growth inhibition [6, 8]: 96% (active)
growth inhibition ([6]; at 50.0 µM): 98% (active)

CC(=O)n1nc2c(c1CC(C)C)C(=O)C(Nc1ccccc1)=CC2=O
growth inhibition [1, 7]: 1%
growth inhibition [1, 8]: 100% (active)
growth inhibition ([1]; at 50.0 µM): 77% (active)
growth inhibition [2, 7]: 1%
growth inhibition [2, 8]: 100% (active)
growth inhibition ([2]; at 50.0 µM): 68.2%
growth inhibition [3, 7]: 1%
growth inhibition [3, 8]: 100% (active)
growth inhibition ([3]; at 50.0 µM): 80.2% (active)
growth inhibition [4, 7]: 6%
growth inhibition [4, 8]: 99% (active)
growth inhibition ([4]; at 50.0 µM): 27.9%
growth inhibition [5, 7]: -2%
growth inhibition [5, 8]: 99% (active)
growth inhibition ([5]; at 50.0 µM): 23.2%
growth inhibition [6, 7]: 1%
growth inhibition [6, 8]: 99% (active)
growth inhibition ([6]; at 50.0 µM): 78.3% (active)

COc1cccc2c1C(=O)c1c(O)c(COC3CC(N)C(O)C(C)O3)cc(O)c1C2=O (stereo not given)
growth inhibition [1, 7]: 14%
growth inhibition [1, 8]: 89% (active)
growth inhibition ([1]; at 50.0 µM): 96.7% (active)
growth inhibition [2, 7]: 14%
growth inhibition [2, 8]: 96% (active)
growth inhibition ([2]; at 50.0 µM): 73% (active)
growth inhibition [3, 7]: 13%
growth inhibition [3, 8]: 80% (active)
growth inhibition ([3]; at 50.0 µM): 99.3% (active)
growth inhibition [4, 7]: 3%
growth inhibition [4, 8]: 42%
growth inhibition ([4]; at 50.0 µM): 50.6%
growth inhibition [5, 7]: 7%
growth inhibition [5, 8]: 40%
growth inhibition ([5]; at 50.0 µM): 98% (active)
growth inhibition [6, 7]: 12%
growth inhibition [6, 8]: 53%
growth inhibition ([6]; at 50.0 µM): 98.3% (active)

Nc1nc2nn(-c3ccc(C(=O)O)cc3)nc2c(=O)[nH]1
growth inhibition [1, 7]: 2%
growth inhibition [1, 8]: 9%
growth inhibition ([1]; at 50.0 µM): 16.6%
growth inhibition [2, 7]: 3%
growth inhibition [2, 8]: 1%
growth inhibition ([2]; at 50.0 µM): 30.8%
growth inhibition [3, 7]: -4%
growth inhibition [3, 8]: 3%
growth inhibition ([3]; at 50.0 µM): 9.3%
growth inhibition [4, 7]: 4%
growth inhibition [4, 8]: 1%
growth inhibition ([4]; at 50.0 µM): -7.05%
growth inhibition [5, 7]: -2%
growth inhibition [5, 8]: -3%
growth inhibition ([5]; at 50.0 µM): 39.8%
growth inhibition [6, 7]: 3%
growth inhibition [6, 8]: 9%
growth inhibition ([6]; at 50.0 µM): 67.9%

Cn1c2c(c3ccccc31)CCN1C[C@@H]3CCCC[C@H]3C[C@@H]21
growth inhibition [1, 7]: 0%
growth inhibition [1, 8]: 55%
growth inhibition ([1]; at 50.0 µM): 65%
growth inhibition [2, 7]: 0%
growth inhibition [2, 8]: 2%
growth inhibition ([2]; at 50.0 µM): 8.8%
growth inhibition [3, 7]: -2%
growth inhibition [3, 8]: -1%
growth inhibition ([3]; at 50.0 µM): 74.4% (active)
growth inhibition [4, 7]: 6%
growth inhibition [4, 8]: -6%
growth inhibition ([4]; at 50.0 µM): -58.1%
growth inhibition [5, 7]: 2%
growth inhibition [5, 8]: 0%
growth inhibition ([5]; at 50.0 µM): 62.5%
growth inhibition [6, 7]: 0%
growth inhibition [6, 8]: 25%
growth inhibition ([6]; at 50.0 µM): 30.1%

O=C(CNC(=O)OCc1ccccc1)Oc1ccc([N+](=O)[O-])cc1
growth inhibition [1, 7]: -9%
growth inhibition [1, 8]: -1%
growth inhibition ([1]; at 50.0 µM): 22.1%
growth inhibition [2, 7]: -1%
growth inhibition [2, 8]: 38%
growth inhibition ([2]; at 50.0 µM): 58.4%
growth inhibition [3, 7]: 3%
growth inhibition [3, 8]: 7%
growth inhibition ([3]; at 50.0 µM): 48.6%
growth inhibition [4, 7]: -42%
growth inhibition [4, 8]: -56%
growth inhibition ([4]; at 50.0 µM): -60.2%
growth inhibition [5, 7]: -5%
growth inhibition [5, 8]: 0%
growth inhibition ([5]; at 50.0 µM): 64.2%
growth inhibition [6, 7]: 12%
growth inhibition [6, 8]: 36%
growth inhibition ([6]; at 50.0 µM): 73.7% (active)

O=C1OC(=O)C2C3CCC(C3=C3CCCCC3)C12 (stereo not given)
growth inhibition [1, 7]: -2%
growth inhibition [1, 8]: 93% (active)
growth inhibition ([1]; at 50.0 µM): 35%
growth inhibition [2, 7]: 7%
growth inhibition [2, 8]: 95% (active)
growth inhibition ([2]; at 50.0 µM): 28.2%
growth inhibition [3, 7]: -1%
growth inhibition [3, 8]: 58%
growth inhibition ([3]; at 50.0 µM): 40%
growth inhibition [4, 7]: 5%
growth inhibition [4, 8]: 96% (active)
growth inhibition ([4]; at 50.0 µM): -8.55%
growth inhibition [5, 7]: 5%
growth inhibition [5, 8]: 95% (active)
growth inhibition ([5]; at 50.0 µM): 10.8%
growth inhibition [6, 7]: -1%
growth inhibition [6, 8]: 93% (active)
growth inhibition ([6]; at 50.0 µM): 36.8%

c1ccc2c(c1)C[n+]1ccc3ccccc3c1-c1c3ccccc3cc[n+]1C2
growth inhibition [1, 7]: 8%
growth inhibition [1, 8]: 28%
growth inhibition ([1]; at 50.0 µM): 64.2%
growth inhibition [2, 7]: 6%
growth inhibition [2, 8]: 20%
growth inhibition ([2]; at 50.0 µM): 13.4%
growth inhibition [3, 7]: 11%
growth inhibition [3, 8]: 40%
growth inhibition ([3]; at 50.0 µM): 69.8%
growth inhibition [4, 7]: 1%
growth inhibition [4, 8]: 18%
growth inhibition ([4]; at 50.0 µM): 53%
growth inhibition [5, 7]: -2%
growth inhibition [5, 8]: 4%
growth inhibition ([5]; at 50.0 µM): 7.85%
growth inhibition [6, 7]: 7%
growth inhibition [6, 8]: 21%
growth inhibition ([6]; at 50.0 µM): 65.8%
